Sampled rows, rich in hits. Any-hit rate of the full collection: about 4.8%.
hgDAF12 agonist – activates the H. glycines DAF-12 receptor ligand-binding domain; HEK293 GAL4-hgDAF12 UAS-luciferase reporter, agonist luminescence; normalized to butyrate control; activation, % at 6.8 µM; hit rate 1.8% among 370,000; AID 687014;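 active means activation above a cutoff set at the mean of all screened compounds plus 3 SD, cut at about 10% in these data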;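 further: 0% = DMSO wells and 100% = sodium butyrate wells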
SMARCA2 act – activators of SMARCA2 function; activation, % at 9.1 µM; MG213 cells, MMTV-luciferase reporter, dexamethasone, overnight; hit rate 1% among 370,000; in the data active means activation above about 7.8%;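 further: 0% = vehicle wells and 100% = reference activator wells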
DAX1 inh-1 – DAX1 (NR0B1) inhibition, primary screen; inhibition, % at 6.8 µM; AID 652010; hit rate 1.1% among 370,000; HEK293T StAR-luciferase reporter, SF-1/DAX-1 repression relief;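 active means inhibition above the mean over all tested compounds plus 3 SD, cut at about 3.6% in these data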;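 further: 0% = DAX-1 cells with DMSO and 100% = cells lacking DAX-1 with DMSO; higher inhibition means more luminescence from relief of DAX-1 repression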
hcDAF12 agonist – activators of H. contortus DAF-12 nuclear receptor; HEK293 hcDAF-12 lit1-tk-luc reporter, luminescence; 0% DMSO, 100% Δ7-dafachronic acid; activation, % at 6.8 µM; hit rate 1.4% among 370,000;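 active means activation above the mean of all tested compounds plus 3 SD, cut at about 5.5% in these data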;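 further: 100% = response to 3 µM Δ7-dafachronic acid high control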
ssDAF-12 act – S. stercoralis DAF-12 activation, primary screen; HEK293 ssDAF-12/GRIP1 lit1-tk-luc reporter, luminescence; % of 3 µM dafachronic acid response; activation, % at 6.8 µM; hit rate 1% among 370,000; AID 652126;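 active means activation above the mean over all tested compounds plus 3 SD, cut at about 0.9% in these data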;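 further: 0% = DMSO-only wells and 100% = 3 µM delta7-dafachronic acid wells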
DAX1 inh-2 – NR0B1 (DAX1) inhibition; P51843; HEK293 Gal4-DAX1 luciferase reporter, luminescence; AID 504766; hit rate 0.99% among 340,000; inhibition, % at 6.75 µM;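 active means inhibition above the mean over all tested compounds plus 3 SD, cut at about 4.2% in these data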;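 further: 0% = DAX1-transfected cells with DMSO and 100% = empty-vector control cells with DMSO; inhibition shows as a rise in luminescence from relieved DAX1 repression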
Target sequence (P51843 207-470 limits assumed): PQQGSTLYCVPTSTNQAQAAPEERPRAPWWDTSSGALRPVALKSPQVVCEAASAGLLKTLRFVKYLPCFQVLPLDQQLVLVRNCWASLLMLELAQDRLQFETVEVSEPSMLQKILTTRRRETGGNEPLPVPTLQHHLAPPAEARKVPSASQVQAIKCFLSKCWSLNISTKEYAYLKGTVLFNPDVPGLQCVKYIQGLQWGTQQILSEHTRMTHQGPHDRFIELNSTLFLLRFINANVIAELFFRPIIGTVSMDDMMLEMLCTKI
* hit, by the source's call; x = no result given.

SMILES | hgDAF12 agonist | SMARCA2 act | DAX1 inh-1 | hcDAF12 agonist | ssDAF-12 act | DAX1 inh-2
Cc1cc(NC(=O)CN2CCN(c3ccccc3O)CC2)no1 | 0 | -2 | 0 | 0 | 1.1* | 0
COC(=O)[C@]12C[C@H](CC(=O)NCc3ccccc3)C(=O)N(Cc3cccc4ccccc34)C1=C[C@H](C1CCCC1)O[C@@H]2C | -2 | -5 | -1 | -2 | -1 | x
CN=c1scc(-c2ccc([N+](=O)[O-])cc2)n1/N=C/c1ccco1 | 4 | 1 | 1 | -2 | -2 | 2
COC(=O)c1cc(-c2cc(F)cc(OC)c2)c(=O)n2c1CCC2 | -3 | -1 | 0 | 0 | -1 | x
CC(=O)O[C@@H]1C=C[C@@H](C#Cc2ccc(C(C)(C)C)cc2)O[C@@H]1COC(=O)Nc1ccccc1 | 0 | -7 | -2 | -3 | -2 | x
CC1(C)CC(N=c2cc(-c3ccccc3)oc3ccc(Cl)cc23)CC(C)(C)N1 | 4 | 1 | 0 | -1 | -1 | 5.9*
O=S(=O)(O)c1cc2oc(-c3ccccc3)nc2c2ccccc12 | 2 | 2 | 0 | 5.8* | 0 | 0
Cc1cccc(C2c3[nH]c4ccccc4c3CCN2C(=O)Cc2n[nH]c(C)n2)n1 (stereo unspecified) | 4 | -1 | 1 | 3 | 1.5* | 1
COC(=O)[C@]12C[C@H](CC(=O)NCc3ccc(OC)c(OC)c3)C(=O)N(CCC3=CCCCC3)C1=C[C@H](C(C)C)O[C@@H]2C1CC1 | 0 | -4 | -2 | -3 | -2 | x
COc1ccc(C(=O)Nc2ccc3cn[nH]c3c2)c(OC)c1 | -2 | -1 | 1 | 1 | 0.9* | 2
COC(=O)[C@]12C[C@H](CC(=O)N3CCCC3)C(=O)N(Cc3cccc4ccccc34)C1=C[C@H](C(C)(C)C)O[C@@H]2C | 0 | -3 | -1 | -1 | -1 | x
C/C(=N\NC(=O)c1ccco1)c1cc(Cl)sc1Cl | 7 | 3 | 3.8* | 2 | 0 | 2
CS(=O)(=O)N1C[C@]2(c3ccccc3)CC1Cc1ccccc12 | 1 | x | x | -1 | -1 | x
CC(c1ccccc1)n1cc(C(=O)NCCCN2CCCC2)nn1 (stereo unspecified) | 3 | -1 | 1 | 1 | -1 | x
C=CCn1nc2ccccc2c1OC | 2 | 0 | 0 | 5 | 1 | -1
COc1ccc(C(=O)Nc2ccccc2C(=O)Nc2ccccc2)cc1 | 0 | 0 | 0 | 2 | 0 | 1
S=C(NCc1cccc(Cl)c1)OC1CCC12CCC(c1ccccc1)CC2 (stereo unspecified) | 3 | -2 | 0 | 0 | -1 | x
CC1CCN(Cc2ccc(NC(=O)CC3Oc4ccccc4NC3=O)cc2)CC1 (stereo unspecified) | 1 | -1 | 0 | 3 | 0 | 6.2*
O=C(/C=C/c1ccc2c(c1)OCO2)c1ccc(F)cc1 | 5 | 2 | 0 | 1 | -1 | 1
COC(=O)[C@]12C[C@H](CC(=O)N3CCN(C(=O)c4ccco4)CC3)C(=O)N(Cc3cccc4ccccc34)C1=C[C@H](COCc1ccccc1)O[C@@H]2C | -2 | -2 | -2 | -5 | -2 | x
O=C(CSc1nnc(CCCN2C(=O)c3cccc4cccc(c34)C2=O)n1-c1ccccc1)N1CCCCC1 | -1 | 8.1* | 0 | -2 | -2 | -1
Cc1cc(C(=O)NN)c(C)o1 | 5 | 1 | 1 | 1 | -1 | 6.2*
CCn1c(SCC(=O)N2CC(C)OC(C)C2)nc2c([nH]c3ccccc32)c1=O (stereo unspecified) | 1 | -1 | 0 | 6.5* | 0 | 1
Cc1cccc(-c2noc(CSc3ccccc3)n2)c1 | 10 | 3 | 1 | 2 | 0 | 1
COCCN(C(=O)CSc1nc2ccccc2s1)c1c(N)n(Cc2ccccc2)c(=O)[nH]c1=O | 1 | 0 | 1 | 6.5* | 0 | 3
SMILES | hgDAF12 agonist | SMARCA2 act | DAX1 inh-1 | hcDAF12 agonist | ssDAF-12 act | DAX1 inh-2
CCCCN(C(=O)c1cc(-c2ccncc2)nc2ccccc12)c1c(N)n(CC(C)C)c(=O)[nH]c1=O | 0 | 7.9* | 1 | 2 | -1 | 0
COc1ccc(Cn2c(NC(=O)c3ccccc3)nc(Cc3ccccc3)c2-c2ccccc2)cc1 | -2 | -4 | 0 | -2 | 0 | x
Nc1c(Cl)cc(C2=NCCn3nc4cc([N+](=O)[O-])ccc4c32)cc1Cl | -1 | 1 | 0 | 5.8* | 0 | 1
O=C(Nc1ccc(O)cc1)C1CCCN1S(=O)(=O)c1ccc(F)cc1 (stereo unspecified) | -2 | 0 | -1 | -1 | 0 | 4.6*
CC(C)(C)OC(=O)NCc1cc(F)ccc1/C=C/S(=O)(=O)NCc1ccccc1 | -3 | 0 | 0 | -4 | -1 | x
COc1ccc(C(=O)N/N=C/c2c[nH]c3ccccc23)cc1 | 4 | -1 | 0 | 3 | 0 | 3
Cn1cc(CCNC(=O)CCc2nnc(CCCCc3ccccc3)o2)cn1 | 12* | -1 | 0 | -2 | -2 | -1
COc1ccccc1/C=C/C=N/n1c(-c2ccccn2)n[nH]c1=S | 5 | 7 | 1 | 5.6* | -1 | 1
COc1ccc(C(=O)Nc2ccc3ccccc3n2)cc1OC | 10 | 4 | 1 | 2 | 0 | 4.8*
NC(=O)c1cn(-c2ccccc2)nc1-c1cc2ccccc2oc1=O | 0 | -4 | 0 | -1 | -2 | -2
O=C(CSc1nc2c([nH]c3ccccc32)c(=O)n1-c1ccccc1)N1CCOCC1 | 3 | 3 | 0 | 6.0* | -1 | 0
Cc1ccc(C(=O)CSc2nc3ccc(C(=O)NCCN4CCCCC4)cc3c(=O)[nH]2)cc1 | 3 | 0 | 0 | 5.6* | 0 | 1
COc1ccccc1C1=NOC(COC(=O)c2ccc(Br)cc2)C1 (stereo unspecified) | -1 | 2 | 0 | 0 | -1 | -1
Cc1ccc(C(=O)NC2CCCCN(Cc3cccc(F)c3)C2=O)cc1 (stereo unspecified) | 5 | 3 | 0 | 2 | -1 | x
CC(C)OC(=O)N(C)C[C@H]1OCc2cn(nn2)CCCC(=O)N([C@@H](C)CO)C[C@@H]1C | -1 | -3 | 0 | 0 | -1 | x
CC(=O)NCCNc1nc2c(-c3cccc(C(F)(F)F)c3)nnn2c2ccccc12 | -1 | 1 | 1 | 4 | 0 | 1
Clc1ccc(-c2nc3c4ccccc4ccn3c2Cc2ccccc2)cc1 | 5 | 0 | 2 | 3 | 0 | 2
O=C(Cc1ccc(F)cc1)Nc1nccs1 | 1 | 0 | 0 | 0 | -1 | 0
CC1CC(C)CN(C(=O)c2cn(C)c3ccc(S(=O)(=O)N(C)C)cc3c2=O)C1 (stereo unspecified) | -1 | -2 | -1 | 0 | 0 | 4.5*
COc1ccccc1-n1cnnc1SCC(=O)Nc1cccnc1Cl | 2 | -5 | 0 | 1 | -1 | 0
Cc1ccc(S(=O)(=O)NCC(=O)OCC(=O)Nc2ccccc2OC(F)F)cc1 | -1 | -3 | 0 | -1 | -1 | 5.9*
O=C(NC1CCCCN(Cc2cccc(F)c2)C1=O)c1ccc(-c2ccccc2)cc1 (stereo unspecified) | -2 | -6 | -2 | -3 | -2 | x
N/C(=N\NC(=O)c1ccccc1)c1cc2ccccc2oc1=O | 12* | 3 | 2 | 0 | 0 | 0
O=C(O)c1cccc(N2C(=O)c3ccc(Oc4ccc(Cl)cc4)cc3C2=O)c1 | -3 | -3 | 1 | 0 | -2 | 4.6*

Bioassay records (PubChem BioAssay)
